MCF10A rerep = inducers of DNA re-replication in MCF 10A breast cells | MCF 10A DNA re-replication, Hoechst nuclear intensity, 48 h | Potency, µM (doses to about 46.1 µM), without a hit: top-dose activity, positive = re-replication, actives largely listed as activators | 2.9% of 350,000 active; further: potency means the concentration at half of the fitted maximal effect; % of control where 0% means no effect; nearly all actives have a fitted effect of over 50% in size
ATXN2 expr inh = inhibitors of ATXN2 expression; HEK-293 ATXN2-luciferase reporter, luminescence, 24 h; Potency, µM (highest dose often 57 µM), for inactives: at the highest dose activity change, negative = inhibition, hits mostly inhibitors; 0.72% of 360,000 active; AID 1745845; further: potency means the concentration at half of the fitted maximal effect; on the % scale 0 is the no-effect control and ±100 the full control effect; nearly all actives have a fitted effect of over 55% in size
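ATXN2-luciferase reporter cells (luciferase flanked by upstream and downstream ATXN2 gene portions) were treated 24 h at 37 °C with compounds at up to 57 uM. SteadyGlo luminescence gave expression; GF-AFC fluorescence gave viability.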
SW480 rereplic = induces DNA re-replication in SW480 colon adenocarcinoma cells; SW480 DNA re-replication, Hoechst DNA content imaging, 48 h; Potency, µM (doses to about 46.1 µM), without a hit: at the top dose re-replication activation, actives largely listed as activators; 1.8% of 340,000 active; further: potency means the concentration at half of the fitted maximal effect; % of control where 0% means no effect; nearly all actives have a fitted effect of over 55% in size
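SW480 cells exposed to compounds for 48 hr at 37 C, 5% CO2, then Hoechst-stained 40 min. Nuclear DNA content imaged by fluorescence scanning (405 nm excitation, 500-530 nm emission); re-replication scored as increased high-intensity nuclei.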
ATXN viability = viability counter-screen for ATXN expression inhibitors; 0.49% of 400,000 active; Potency, µM (titrated, usually from 56.7 µM), most hits filed as cytotoxic; S2 cells (HEK-293 line with an ATXN2-luciferase reporter) viability, CellTiter-Fluor protease fluorescence, 24 h; further: potency means the concentration at half of the fitted maximal effect; nearly all actives have a fitted effect of over 40% in size
PINK1 modulator = modulators of PINK1 expression | PINK1 immunofluorescence, high-content cytometry, 24 h | Potency, µM (titrated, usually from 76.6 µM), inactives show top-dose activation (PINK1 increase), usual class: activators | 0.2% of 410,000 active | AID 624263; active means well fitted activation curve with a large enough effect; inconclusive means small, poorly fitted or top-dose-only effect; cell line not stated here; further: potency means the concentration at half of the fitted maximal effect; % of control where 0% means no effect; nearly all actives have a fitted effect of over 65% in size
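Stable cell line treated 24 h with compounds at 5 concentrations (CCCP controls), then fixed and immunostained for PINK1 plus nuclear and cell stains; PINK1 immunofluorescence quantified by laser-scanning microplate cytometry.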
IL-1B inflam inh = inflammasome signaling inhibition, IL-1 beta readout. activity change, % at 57.5 µM. THP-1 LPS/ATP IL-1B secretion, AlphaLISA, 16 h; stronger effect = lower value. 4.7% of 360,000 active; in the data active means activity change below about -50%; inconclusive means mostly about -30% to -49%; further: on the % scale 0 is the no-effect control and ±100 the full control effect
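Secreted IL-1B measured by AlphaLISA bead assay after 16 h compound exposure of THP-1 cells; compounds (final up to 57.5 uM) added 1 h before LPS (250 ng/mL) and ATP (1.25 mM) stimulation; lower signal means less secretion.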
An asterisk follows results filed as active; i = inactive; u = inconclusive; x = no result shown; ! = a repeat was not active; [ ] = dose if it differs, or a comment. Compounds with a hit are over-represented: about 7.1% of the library has one in this group of screens. Unless noted, the call rests on the fitted dose curve; in most records, active means well fitted curve in the direction sought with a large enough effect; inconclusive means small, poorly fitted or top-dose-only effect, or another doubt; inactive means no such curve, though single readings can be large; an effect the other way counts as inactive or inconclusive.

SMILES	MCF10A rerep	ATXN2 expr inh	SW480 rereplic	ATXN viability	PINK1 modulator	IL-1B inflam inh
CCc1ccccc1NC(=O)C(=O)NCC(c1cccnc1)N1CCc2ccccc21 (centres undefined)	x	x	x	x	-1%	x
O=C(c1ccc(-c2ccccc2)cc1)C1CCCN(C(=O)c2ccncc2)C1 (centres undefined)	-15%	-25%	83%	i	-1%	-14
O=C(Nc1nc(-c2ccc([N+](=O)[O-])cc2)cs1)c1c(F)cccc1F	-1%	x	u	i	8%	-6
COc1cc(C2=NC(CO)(CO)CO2)cc(OC)c1OC	-9%	-8%	-6%	i	2%	-72*
N#Cc1c(N)n(CCNC(=O)c2ccc(Cl)cc2)c2nc3ccccc3nc12	18µM*	-23%	u	i	11%	-58*
Cc1ccc(S(=O)(=O)N2CCN(CC(=O)NC3CCCc4ccccc43)CC2)cc1C (centres undefined)	19%	-25%	u	i	-1%	-54*!
COc1ccc(CCNC(=O)C(=O)NCC(c2ccco2)S(=O)(=O)c2ccccc2)cc1OC (centres undefined)	x	x	x	x	0%	x
Cc1cccc(C)c1NC(=O)C(=O)NCC(c1ccc2c(c1)OCO2)N1CCN(C)CC1 (centres undefined)	x	-2%	x	u	-2%	x
COc1ccc2ccccc2c1CN1CCCC(n2cc(C(=O)N3CCCC3)nn2)C1 (centres undefined)	x	x	x	i	0%	x
COc1cc(NC(=O)c2ccc(-c3cn[nH]c3)c3ccoc23)cc(OC)c1OC	x	-20%	x	u	-1%	-74*
Cc1cc(Br)ccc1NC(=O)CSc1c2c(nc3ccccc13)CCC2	x	x	x	x	3%	x
OCC1(CO)COC(C(Cl)(Cl)Cl)OC1	0%	x	3%	x	x	x
CC(C)=CCNc1ncnc2c1c(C#N)cn2C1OC(CO)C(O)C1O (centres undefined)	15µM*	-31%	u	u	-3%	4
CCCn1c(SCC(=O)NC2CCCC2)nnc1C(C)C	0%	-2%	18µM*	i	0%	-2
Cc1cc(C)c(OCCNCc2ccccc2)c(C)c1	-7%	-3%	0%	i	9%	-54*
Cc1cccc(CNc2cc(-c3cccnc3)ncn2)c1	x	x	x	x	4%	x
C[C@@H](O)[C@@H]1C(=O)N2C(C(=O)O)=C([C@H]3CCCO3)S[C@H]12	0%	x	3%	x	x	x
CSc1ccc(CN2CCN(Cc3ccc([N+](=O)[O-])cc3)CC2)cc1	15µM*	-13%	6%	u	1%	-67*
CC(NC(=O)c1cccc(Nc2nc3ccccc3n3nnnc23)c1)c1ccccc1 (centres undefined)	x	1%	x	i	23%	x
COc1ccccc1NC(=O)CCN1C(=O)/C(=C\c2cc(OC)c(OC)c(OC)c2)SC1=S	1%	8%	5%	i	7%	9
CCOC(=O)/C=C/C(=O)OCC(=O)Nc1c(Cl)cccc1Cl	-1%	15%	-2%	i	1%	-54*
Cc1cccc2cc(C#N)c(NCc3ccccc3)nc12	23µM*	x	u	i	5%	41
CCOc1ccc(NS(=O)(=O)c2cc(NC(=O)c3ccc(C)cc3)ccc2Cl)cc1	2.1µM*	-24%	4.6µM*	u	6%	-3
O=C(N/C(=C\c1cccc([N+](=O)[O-])c1)C(=O)N(CCO)CCO)c1ccco1	2%	0%[11.3 µM]	2%	i	0%	-51*
N=c1c(C(=O)NCCc2ccccc2)cc2c(=O)n3ccccc3nc2n1CC1CCCO1 (centres undefined)	18µM*	-23%	2.6µM*	x	-1%	22
COc1ccc(C(=O)NC(CO)c2nnc(SCc3ccc(Cl)c(Cl)c3)n2C)cc1 (centres undefined)	-19%	-7%	7%	u	x	-18
CCCCOc1ccc(C(=O)N/C(=C/C=C/c2ccccc2)C(=O)NCCO)cc1	u	2%	-2%	i	1%	-53*

Source: PubChem BioAssay (National Center for Advancing Translational Sciences (NCATS))
